PubChem BioAssay AID493199 (National Center for Advancing Translational Sciences (NCATS), 2011)
The list shows a part of the results. Inconclusive results are not listed. The source made the active and inactive calls. Calls come from the whole dose curve; as a rule, active = well fitted inhibition curve with a large enough effect; inconclusive = small, poorly fitted or top-dose-only effect, or effect the other way; inactive = no such curve, though single readings can be large or run the other way.

What follows are compounds tested against Muscleblind-like protein 1 (Homo sapiens) (UniProt Q9NR56) (assay: qHTS Assay for Inhibitors of MBNL1-poly(CUG) RNA binding: Initial hit validation from the primary screen). Details: TR-FRET MBNL1-His / biotin-(CUG)12 binding, 60 min.
From the text: NIH Chemical Genomics Center [NCGC] NIH Molecular Libraries Probe Production Centers Network [MLPCN] MLPCN Grant: R03 MH087421-01 Assay Submitter (PI): Charles Thornton NCGC Assay Overview: Expanded CTG repeats in the 3' untranslated region of the DM protein kinase (DMPK) gene causes type I myotonic dystrophy (DM1). DM1 is a multi-systemic disease with a prevalence of 1/7000. Clinical features include myotonia, progressive muscle weakness and wasting, cardiac arrhythmia, insulin resistance, hypersomnolence, cataracts, and other symptoms. The pathogenic effect of expanded CTG repeats stems from deleterious effects of the mutant transcript. CUGexp mRNA accumulates in nuclear foci and sequesters proteins of the muscleblind family, of which MBNL1 is the most common family member in skeletal muscles. The binding interaction between MBNL1 and CUGexp tracts leads to deregulation of alternative splicing and is therefore a key molecular step in the pathogenesis of DM1. To target this binding interaction, we optimized a protein-RNA binding assay in 1536-well format for identification of small molecule inhibitors of biotinylated (CUG)12 and his-tagged MBNL1 binding. Protein-RNA complex of MBNL1-His and Biotin-(CUG)12 captures the detection reagents terbium-labeled anti-His antibody and streptavidin conjugated XL665. This brings the terbium label within close proximity to XL665 to allow time-resolved fluorescence resonance energy transfer (TR-FRET). Inhibitors of MBNL1-(CUG)12 binding will disrupt TR-FRET. This deposition presents the initial confirmation of hits from the primary screen in the same assay.
NCGC Assay Protocol Summary: This is a TR-FRET binding assay with MBNL1-His and Biotin-(CUG)12 RNA. The assay uses a ratiometric measurement. […] (3) Add 1 ul of terbium labeled anti-His antibody (0.055 ng/ul final concentration) (4) Add 1 ul of streptavidin-XL665 (5 nM final concentration) (5) Incubate 60 min at room temperature (6) Detect the assay plate in a EnVision plate reader (PerkinElmer) with Ex=340 nm, Em1=665 nm and Em2=545 nm. […]

Chain of Muscleblind-like protein 1 (Homo sapiens) (Q9NR56 whole entry, looked up): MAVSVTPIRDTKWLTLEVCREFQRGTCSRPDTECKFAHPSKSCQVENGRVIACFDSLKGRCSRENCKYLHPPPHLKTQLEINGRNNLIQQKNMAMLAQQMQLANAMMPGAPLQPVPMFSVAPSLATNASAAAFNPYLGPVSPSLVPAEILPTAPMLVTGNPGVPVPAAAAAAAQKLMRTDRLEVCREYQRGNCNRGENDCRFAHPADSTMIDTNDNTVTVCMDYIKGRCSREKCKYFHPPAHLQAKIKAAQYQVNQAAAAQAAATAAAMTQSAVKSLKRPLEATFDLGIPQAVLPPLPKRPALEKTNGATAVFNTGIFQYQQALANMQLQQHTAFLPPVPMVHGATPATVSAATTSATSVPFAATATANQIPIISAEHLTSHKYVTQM

Potency, active:
COc1ccc(Cc2n[nH]c(=S)n2NC(=O)Nc2ccc(C)cc2)cc1 20.6 µM
COc1cccc(NC(=O)Cn2cnc3sc(C)c(S(=O)(=O)N4CCN(C)CC4)c3c2=O)c1 16.3 µM
CCOC(=O)c1c(C)[nH]c2c1-c1ccccc1C(=O)C2=O 3.26 µM
